According to PubChem BioAssay AID1159580 (chemical genetic matrix, 2015):
Where “and” joins values, the source holds several entries; their conditions need not be identical. Equal entries are not always repeated. Screen size: about 5,500 compounds; about 2,000 (36%) were called active. About 18% were inconclusive and are not listed. Rule as the data show it: active = normalized growth mostly below about 0.91 (no sharp cut-off); inconclusive = no clear call, values can overlap the other calls; inactive = mostly above about 0.92. The list shows a part of the results.

Experiment: chemical genetic growth profiling, strain panel (AID 1159580);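 also: tested at 20 µM; growth read once vehicle control cultures reached saturation at 30 °C; 1 = growth at the plate median or of vehicle wells; lower values mean less growth of the strain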
Settings: S. cerevisiae deletion strains, growth OD

Measured: normalized growth

O=C(O)c1cccnc1
inactive: locus YAL013W, strain DEP1, stronger effect = lower value 0.987 | locus YAL021C, strain ccr4, stronger effect = lower value 1 | locus YAL026C, strain drs2, stronger effect = lower value 0.993 | locus YAL030W, strain snc1, stronger effect = lower value 0.994 | locus YBL061C, strain skt5, stronger effect = lower value 1.02 | locus YBR009C, strain hhf1, stronger effect = lower value 1.01 | locus YBR021W, strain FUR4, stronger effect = lower value 1.02 | locus YBR023C, strain chs3, stronger effect = lower value 1.01 | locus YBR171W, strain sec66, stronger effect = lower value 0.997 | locus YBR229C, strain ROT2, stronger effect = lower value 0.96 | locus YBR231C, strain swc5, stronger effect = lower value 0.996 | locus YBR279W, strain paf1, stronger effect = lower value 1 | locus YCL011C, strain gbp2, stronger effect = lower value 0.984 | locus YCL016C, strain dcc1, stronger effect = lower value 1.03 | locus YCL029C, strain bik1, stronger effect = lower value 1.01 | locus YCL061C, strain MRC1, stronger effect = lower value 1 | locus YCL069W, strain vba3, stronger effect = lower value 0.976 | locus YCR088W, strain abp1, stronger effect = lower value 0.992 | locus YDL005C, strain med2, stronger effect = lower value 0.98 | locus YDL035C, strain GPR1, stronger effect = lower value 0.968 | locus YDL040C, strain nat1, stronger effect = lower value 0.987 | locus YDL074C, strain BRE1, stronger effect = lower value 1.02 | locus YDL101C, strain DUN1, stronger effect = lower value 1.01 | locus YDL134C, strain PPH21, stronger effect = lower value 0.984 | locus YDL185W, strain tfp1, stronger effect = lower value 1.01 | locus YDL192W, strain arf1, stronger effect = lower value 1 | locus YDR001C, strain nth1, stronger effect = lower value 0.992 | locus YDR069C, strain doa4, stronger effect = lower value 1.01 | locus YDR101C, strain arx1, stronger effect = lower value 1.02 | locus YDR137W, strain rgp1, stronger effect = lower value 1.05 | locus YDR150W, strain NUM1, stronger effect = lower value 0.983 | locus YDR159W, strain sac3, stronger effect = lower value 0.977 | locus YDR162C, strain NBP2, stronger effect = lower value 0.985 | locus YDR195W, strain ref2 1.01 | locus YDR297W, strain sur2, stronger effect = lower value 0.996 | locus YDR318W, strain mcm21, stronger effect = lower value 1.04 | locus YDR334W, strain swr1, stronger effect = lower value 0.971 | locus YDR335W, strain msn5, stronger effect = lower value 0.993 | locus YDR388W, stronger effect = lower value 1 | locus YDR392W, strain spt3, stronger effect = lower value 0.973 | locus YDR502C, strain sam2, stronger effect = lower value 1 | locus YEL003W, strain gim4, stronger effect = lower value 0.985 | locus YEL037C, strain rad23, stronger effect = lower value 0.977 | locus YEL061C, strain CIN8 (second series), stronger effect = lower value 0.98 | locus YEL061C, strain CIN8, stronger effect = lower value 0.989 | locus YER015W, strain faa2, stronger effect = lower value 0.998 | locus YER016W, strain bim1, stronger effect = lower value 0.992 | locus YER110C, stronger effect = lower value 0.985 | locus YER111C, strain swi4, stronger effect = lower value 0.999 | locus YER155C, strain BEM2 (second series), stronger effect = lower value 0.995 | locus YER155C, strain BEM2, stronger effect = lower value 1.02 | locus YER167W, strain BCK2, stronger effect = lower value 0.982 | locus YFR010W, strain ubp6, stronger effect = lower value 0.995 | locus YGL078C, strain dbp3, stronger effect = lower value 1 | locus YGL086W, strain mad1, stronger effect = lower value 1.02 | locus YGL167C, strain pmr1, stronger effect = lower value 1.01 | locus YGL173C, strain kem1, stronger effect = lower value 1.01 | locus YGL227W, strain vid30, stronger effect = lower value 0.987 | locus YGL240W, strain doc1, stronger effect = lower value 1.01 | locus YGL248W, strain PDE1, stronger effect = lower value 0.983 | locus YGL253W, strain hxk2, stronger effect = lower value 0.987 | locus YGR078C, strain PAC10, stronger effect = lower value 1.04 | locus YGR135W, strain pre9, stronger effect = lower value 1.05 | locus YGR229C, strain SMI1, stronger effect = lower value 1.03 | locus YGR252W, strain gcn5, stronger effect = lower value 0.919 | locus YHR013C, strain ard1, stronger effect = lower value 1.04 | locus YHR027C, strain rpn1, stronger effect = lower value 1.01 | locus YHR030C, strain SLT2, stronger effect = lower value 0.997 and 1 | locus YHR079C, strain IRE1 (second series), stronger effect = lower value 1.01 | locus YHR079C, strain IRE1, stronger effect = lower value 1.03 | locus YHR094C, strain hxt1, stronger effect = lower value 0.999 | locus YHR129C, strain ARP1, stronger effect = lower value 1.01 | locus YHR142W, strain chs7, stronger effect = lower value 1.01 | locus YHR200W, strain rpn10, stronger effect = lower value 1.02 | locus YIL066C, strain RNR3, stronger effect = lower value 0.982 | locus YIL073C, strain SPO22, stronger effect = lower value 1.01 | locus YIL125W, strain kgd1, stronger effect = lower value 0.984 | locus YIR030C, strain dcg1, stronger effect = lower value 0.996 | locus YJL092W, strain hpr5, stronger effect = lower value 0.978 | locus YJL095W, strain BCK1 (second series), stronger effect = lower value 1 | locus YJL095W, strain BCK1, stronger effect = lower value 1.05 and 0.999 | locus YJL115W, strain asf1, stronger effect = lower value 0.973 | locus YJL129C, strain trk1, stronger effect = lower value 0.949 | locus YJL134W, strain LCB3, stronger effect = lower value 0.991 | locus YJL154C, strain vps35, stronger effect = lower value 0.977 | locus YJL164C, strain tpk1, stronger effect = lower value 1.02 | locus YJL166W, strain qcr8, stronger effect = lower value 0.988 | locus YJL168C, strain set2, stronger effect = lower value 1 | locus YJL187C, strain SWE1 (second series), stronger effect = lower value 0.996 | locus YJL187C, strain SWE1, stronger effect = lower value 0.99 | locus YJR043C, strain POL32, stronger effect = lower value 1.05 | locus YJR066W, strain TOR1, stronger effect = lower value 0.971
